From PubChem BioAssay come the findings set out here.

Each structure is given as a SMILES string. Calls of active or inactive are those of the source.

For assay [1], the system named is Plasmodium falciparum Sir2 (PF13_0152, Sir2A). The experiment in a line: pfSir2 binders on small-molecule microarrays, primary screen, biochemical, small-molecule microarray, 635 nm fluorescence (AID 1098).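 Also: score merges spot fluorescence intensity with its signal-to-noise ratio.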 The following applies: small-molecule microarray binding, fluorescence 635 nm; higher = more signal.
The nature of assay [2]: small-molecule microarray binders of probe aDKK1, primary screen, biochemical, biotinylated probe, 635/667 nm fluorescence (AID 1099).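 Also: score merges 667nm spot fluorescence with signal to noise across triplicate slides; reference of the scale not given here.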 The following applies: higher = more signal.
Assay [3] in a line: small-molecule microarray binders of probe aCHRDL2, primary screen, biochemical, biotinylated probe, 635/667 nm fluorescence (AID 1100). The conditions noted are these: higher = more signal.
The nature of assay [4]: splicing luciferase reporter signal modulators, primary screen, spliceosome inhibition project, cell-based, HEK293, splice +/- reporter (AID 1101).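 Also: HEK293 cells carrying a splicing-competent luciferase reporter gene; test concentration not given here.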 The following applies: luminescence, 24 h, higher = more signal, called active from +8 up or from −8 down.
In assay [5] the target is Fibroblast growth factor 10 (Homo sapiens) (UniProt O15520). The experiment in a line: FGF10 binders on small-molecule microarrays, primary screen, biochemical, small-molecule microarray, 635 nm fluorescence (AID 1102). The conditions noted are these: FGF10 binding, fluorescence 635 nm, higher = more signal.
Chain of Fibroblast growth factor 10 (Homo sapiens) (O15520 whole entry, looked up): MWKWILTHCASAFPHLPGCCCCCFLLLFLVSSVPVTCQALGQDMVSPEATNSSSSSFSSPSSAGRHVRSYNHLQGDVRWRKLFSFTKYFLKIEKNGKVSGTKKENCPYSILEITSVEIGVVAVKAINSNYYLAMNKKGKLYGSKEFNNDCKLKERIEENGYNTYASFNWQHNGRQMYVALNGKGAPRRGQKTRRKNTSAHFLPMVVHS
For assay [6], the system named is glycogen synthase kinase-3 (GSK3A per assay name; protocol says GSK3B). The experiment in a line: GSK3 binders on small-molecule microarrays, primary screen, biochemical, small-molecule microarray, 635 nm fluorescence, GSK3A (AID 1103). Also: the record names both GSK3A and GSK3B. The conditions noted are these: small-molecule microarray binding, fluorescence 635 nm; higher = more signal.
Assay [7] deals with Epidermal growth factor receptor (Homo sapiens) (UniProt P00533). The experiment in a line: EGFR binders on small-molecule microarrays, primary screen, biochemical, small-molecule microarray, 635 nm fluorescence (AID 1104).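 Also: score merges 667 nm emission intensity with spot signal to noise over triplicate slides.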 The conditions noted are these: EGFR binding, higher = more signal.
Chain of Epidermal growth factor receptor (Homo sapiens) (P00533 whole entry, looked up): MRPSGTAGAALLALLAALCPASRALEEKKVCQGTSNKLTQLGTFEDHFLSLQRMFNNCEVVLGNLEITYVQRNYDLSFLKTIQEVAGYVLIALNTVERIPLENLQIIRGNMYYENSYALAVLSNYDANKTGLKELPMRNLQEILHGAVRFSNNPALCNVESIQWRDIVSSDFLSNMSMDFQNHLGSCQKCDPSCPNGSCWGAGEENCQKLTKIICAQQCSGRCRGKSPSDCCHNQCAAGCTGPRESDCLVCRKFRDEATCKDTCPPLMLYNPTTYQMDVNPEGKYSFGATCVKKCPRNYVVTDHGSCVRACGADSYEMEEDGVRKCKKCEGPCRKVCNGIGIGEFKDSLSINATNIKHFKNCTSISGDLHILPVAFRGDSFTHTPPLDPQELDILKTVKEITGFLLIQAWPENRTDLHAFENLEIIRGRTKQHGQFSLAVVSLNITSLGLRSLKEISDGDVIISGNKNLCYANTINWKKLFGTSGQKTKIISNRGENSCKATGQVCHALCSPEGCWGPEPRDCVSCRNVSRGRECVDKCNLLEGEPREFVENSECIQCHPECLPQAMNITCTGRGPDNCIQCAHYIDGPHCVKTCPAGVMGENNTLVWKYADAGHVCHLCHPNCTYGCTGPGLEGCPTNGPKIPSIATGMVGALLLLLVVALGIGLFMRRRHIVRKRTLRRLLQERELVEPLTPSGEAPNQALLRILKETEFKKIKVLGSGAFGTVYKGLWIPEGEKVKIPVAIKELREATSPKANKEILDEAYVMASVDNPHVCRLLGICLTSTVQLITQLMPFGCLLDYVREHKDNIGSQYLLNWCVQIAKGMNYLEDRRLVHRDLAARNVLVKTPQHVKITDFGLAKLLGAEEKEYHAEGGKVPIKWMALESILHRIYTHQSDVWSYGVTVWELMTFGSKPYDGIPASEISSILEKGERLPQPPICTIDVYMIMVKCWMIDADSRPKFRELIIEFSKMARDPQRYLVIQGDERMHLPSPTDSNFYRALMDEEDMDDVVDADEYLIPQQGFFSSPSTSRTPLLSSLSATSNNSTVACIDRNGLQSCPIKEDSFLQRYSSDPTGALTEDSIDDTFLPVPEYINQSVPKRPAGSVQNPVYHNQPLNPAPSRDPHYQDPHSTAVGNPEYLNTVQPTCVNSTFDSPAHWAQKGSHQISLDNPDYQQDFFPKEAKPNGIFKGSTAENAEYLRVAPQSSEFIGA
The target in assay [8] is Follistatin-related protein 3 (Homo sapiens) (UniProt O95633). The experiment in a line: FSTL3 binders on small-molecule microarrays, primary screen, biochemical, small-molecule microarray, 635 nm fluorescence (AID 1105).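 Also: score merges emission near 667 nm and signal to noise per printed spot across three slides.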 The conditions noted are these: FSTL3 binding, higher = more signal.
Chain of Follistatin-related protein 3 (Homo sapiens) (O95633 whole entry, looked up): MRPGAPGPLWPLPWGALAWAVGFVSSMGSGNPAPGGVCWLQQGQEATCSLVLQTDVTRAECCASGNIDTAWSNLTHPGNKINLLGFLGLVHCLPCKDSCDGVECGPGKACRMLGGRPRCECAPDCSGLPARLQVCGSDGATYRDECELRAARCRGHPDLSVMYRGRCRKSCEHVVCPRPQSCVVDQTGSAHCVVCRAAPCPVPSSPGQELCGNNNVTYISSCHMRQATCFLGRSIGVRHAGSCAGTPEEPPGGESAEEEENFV
The target in assay [9] is Dickkopf-related protein 1 (Homo sapiens) (UniProt O94907). The assay is described as follows: DKK1 binders on small-molecule microarrays, primary screen, biochemical, small-molecule microarray, 635 nm fluorescence scan (AID 1106).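 Also: score merges emission near 667 nm with signal to noise over three replicate slides.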 The conditions noted are these: DKK1 binding, higher = more signal.
Chain of Dickkopf-related protein 1 (Homo sapiens) (O94907 whole entry, looked up): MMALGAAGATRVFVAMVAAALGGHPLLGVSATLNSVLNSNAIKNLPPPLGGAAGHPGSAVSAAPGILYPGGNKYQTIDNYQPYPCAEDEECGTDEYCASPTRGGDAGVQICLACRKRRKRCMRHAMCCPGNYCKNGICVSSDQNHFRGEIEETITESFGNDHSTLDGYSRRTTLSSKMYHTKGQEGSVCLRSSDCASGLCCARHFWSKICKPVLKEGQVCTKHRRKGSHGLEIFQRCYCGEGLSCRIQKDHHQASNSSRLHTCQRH
Assay [10] has as its system Inhibin beta A chain (activin A). The experiment in a line: INHBA (activin A) binders on microarrays, primary screen, biochemical, small-molecule microarray, 635 nm fluorescence scan (AID 1107).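 Also: mouse activin A protein probed at 4.33 µg/mL on printed slides; score merges bound-protein fluorescence near 667 nm with spot signal-to-noise.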 The following applies: small-molecule microarray binding, higher = more signal.

In the case of `Cc1ccccc1C(O)C1C=CC2C(=O)N(Cc3ccccc3)C(=O)C2N1n1cnnc1` (stereo not given), the composite z-score is 0.996 in [1]; 0.363 in [2]; 0.118 in [3]; 0.517 in assay [5]; 0.644 in assay [6]; -0.126 in assay [7]. Besides, the composite z-score was 0.834 in assay [8], 0.189 in [9] and 0.837 in assay [10]. The z-score in assay [4] was -0.512 (inactive).
Take `COc1ccc([Si](C)(C)[C@@H]2[C@@H](CC(=O)N(CCO)Cc3ccccc3)O[C@]3(C(=O)N(C)c4c(Br)cc(C)cc43)[C@H]2C)cc1`: the composite z-score in [1] is 0.717; in assay [2], -0.298; in assay [3] it was -0.237; in assay [5] it was 1.1; in assay [6], -0.27; in [7], 0.729. Further, the composite z-score was found to be 1.09 in assay [8], 0.834 in [9] and 1.02 in assay [10]. Also, the z-score in assay [4] was -1.92 (inactive).
For `Cc1ccc(S[C@]2(C(=O)NCC(C)C)CC(=O)N(C3CCCCC3)[C@@H]2c2ccc(CO)cc2I)cc1`, the composite z-score was 0.42 in [1]; 0.0006 in assay [2]; 0.421 in assay [3]; 0.231 in [5]; 0.296 in [6]; 0.21 in assay [7]. Moreover, the figures for the composite z-score in [8], in [9] and in assay [10] were 0.468, -0.147 and 0.83, respectively. In addition, the z-score in [4] is -1.4 (inactive).
In the case of `C=C(CCCC)/C(=C/C[C@@H](OC(=O)c1ccncc1)c1ccccc1OCCO)c1cc(C(=O)OC)ccc1OC`, the composite z-score in assay [1] is 0.96; in assay [2], -0.0551; in [3] it was -0.133; in assay [5] it was 0.659; in assay [6], 0.272; in assay [7] it was 0.145. Further, the composite z-score amounted to 0.422 in [8], 0.135 in [9] and 0.851 in assay [10]. Also, the z-score in assay [4] is -0.322 (inactive).
Take `CCC[C@@H]1C[C@@]1(CCC)[C@@H](NC(=O)c1ccco1)c1ccc(Cl)cc1`: the composite z-score in assay [1] was -0.585; in [2], -0.0347; in [3] it was 0.762; in assay [5], 0.14; in [6], -2.1; in assay [7], -0.414. The composite z-score in assay [8] was -0.722; in [9] it was -0.366; in assay [10], 0.447. The z-score in [4] is -3.52 (inactive).
Regarding `COCCCNC(=O)[C@@H]1c2ccccc2C(=O)N(c2ccc(C)cn2)[C@H]1c1ccc(CO)cc1`, the composite z-score in [1] was 1.21; in assay [2], -0.281; in assay [3], 1.01; in assay [5], -1.87; in assay [6], -1.19; in assay [7], -2.24. The values for the composite z-score in [8], in [9] and in assay [10] were -1.84, -1.42 and -1.84, respectively. In addition, in assay [4], the z-score was -0.517 (inactive).
Turning to `O=[N+]([O-])c1ccc(C[n+]2ccc(-c3ccc(CO)cc3)cc2)o1`, the composite z-score was 1.2 in assay [1]; -0.0024 in assay [2]; 0.192 in [3]; 0.527 in assay [5]; 0.213 in [6]; 0.224 in assay [7]. The composite z-score in assay [8] amounted to 1.45; in assay [9], 0.253; in assay [10] it was 1.86. The z-score in assay [4] is -0.0885 (inactive).
Consider `C=CC[C@]1(C(=O)NCC(O)CO)N=C(c2ccc(OCCCO)cc2)O[C@H]1c1ccccc1N=[N+]=[N-]` (stereo not given in full), for which the composite z-score in assay [1] was 0.939; in assay [2] it was 0.731; in [3] it was 1.28; in [5], 0.258; in assay [6], -0.216; in assay [7], -0.0496. Moreover, the composite z-score is -0.291 in [8], -0.379 in assay [9] and 1.42 in [10]. The z-score in assay [4] was -0.789 (inactive).
Regarding `CCCC[C@H]1OB(O)C[C@H]2C1=C(COc1ccccc1)Cn1c(=O)n(-c3ccccc3)c(=O)n12`, the composite z-score is 0.918 in assay [1]; -0.149 in assay [2]; -0.387 in [3]; 0.926 in assay [5]; 0.61 in assay [6]; 0.283 in assay [7]. In addition, the figures for the composite z-score in assay [8], in assay [9] and in assay [10] were 1.01, 0.203 and 0.54, respectively. In [4], the z-score was 0.142 (inactive).
Consider `C[C@@H]1ON(c2ccccc2)[C@H](c2ccccc2)[C@H]1C(=O)N1C(=O)OC[C@H]1Cc1ccccc1`, for which the composite z-score in [1] is 0.342; in assay [2], -0.327; in [3], -0.503; in assay [5], 0.423; in assay [6], 0.149; in assay [7], 0.569. Also, the values for the composite z-score in [8], in assay [9] and in assay [10] were 0.697, 0.471 and 0.106, respectively. In addition, in assay [4], the z-score is -0.34 (inactive).
As for `COC(=O)[C@]1(Cc2ccccc2N=[N+]=[N-])N=C(c2ccc(OCCCO)cc2)O[C@@H]1c1ccccc1`, the composite z-score in [1] was 1.12; in assay [2], 0.974; in assay [3] it was 1.12; in assay [5], -0.261; in assay [6], 0.196; in assay [7] it was -0.355. Also, the composite z-score in [8] was -0.105; in [9] it was -0.932; in assay [10], 0.897. The z-score in assay [4] was 9.3 (active).
